Among the test systems are SK-MEL-2 melanoma; EKVX NSCLC; SN12C renal; UO-31 renal; TK-10 renal; ACHN renal; CAKI-1 renal; A498 renal; MOLT-4 leukemia; CCRF-CEM leukemia.
Assay in all cases: NCI-60 one-dose screen, 48 h (100 = growth as untreated, 0 = no growth, -100 = all killed)
Common to all, as to settings: 10 µM unless noted

About 83,000 compounds went through this panel and 20% of them were active in at least one assay; those are over-represented in the sample as a whole.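 Single-concentration screen, 48 h exposure, 96-well plates. Endpoint: percent growth. Below 10 = active.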 A number with no mark means an inactive call. Active and inactive are the calls of the source.

The source of these data is PubChem BioAssay (NCI).

Regarding `CCC(c1ccccc1)C(CC)c1ccc(O)c(O)c1` (stereo not given), the growth in the assay with SK-MEL-2 melanoma is 94.3%; in the assay on EKVX NSCLC, 107%; in the assay with SN12C renal, 91.9%; in the assay on UO-31 renal, 74.2%; in the assay with TK-10 renal it was 106%; in the assay with ACHN renal, 95.9%. The growth in the assay with CAKI-1 renal is 101%; in the assay with A498 renal, 110%; with MOLT-4 leukemia, 73.8%.
For the molecule `COc1cc(NC(N)=NCC(C)(C)COc2ccc(C(F)(F)F)cc2)cnc1C#N`, the growth with SK-MEL-2 melanoma is 77.3%; in the assay on EKVX NSCLC it was 70.5%; with SN12C renal, 66.8%; in the assay with UO-31 renal it was 29.8%; in the assay on TK-10 renal, 62.5%; in the assay with ACHN renal, 62.9%. For the same molecule, the values for the growth in the assay on CAKI-1 renal, with A498 renal and with MOLT-4 leukemia were 62.8%, 45.9% and 15.6%, respectively.
Turning to `OC(c1cccc(C(F)(F)F)c1)c1cnccc1NC1CCCCCC1` (stereo not given), the growth in the assay on SK-MEL-2 melanoma is 43%; in the assay with EKVX NSCLC it was 57.3%; in the assay on SN12C renal, 54.1%; in the assay with UO-31 renal it was 28.7%; in the assay on TK-10 renal, 60.4%; in the assay on ACHN renal it was 43.9%. Moreover, the growth was 40.4% in the assay with CAKI-1 renal, 50.3% in the assay on A498 renal and 22.6% with MOLT-4 leukemia.
`O=C1C=CC(=O)c2c1nc1n2CCCC1`: the growth in the assay with SK-MEL-2 melanoma was 70.6%; in the assay with EKVX NSCLC, 104%; with SN12C renal, 74%; in the assay on UO-31 renal, 91.1%; in the assay with TK-10 renal, 109%; with ACHN renal it was 81.1%. In addition, the growth in the assay on A498 renal is 96.3%; in the assay on CCRF-CEM leukemia, 58.8%; in the assay with MOLT-4 leukemia, 90.3%.
Take `O=C(C[C@@H](C(=O)NCc1cccc(C(F)(F)F)c1)N1C(=O)[C@@H](N2C(=O)OC[C@@H]2c2ccccc2)[C@H]1/C=C/c1ccccc1)NC1CCN(Cc2ccccc2)CC1`: the growth in the assay with SK-MEL-2 melanoma was 49.6%; with EKVX NSCLC, 82.3%; in the assay with SN12C renal, 82.2%; with UO-31 renal it was 64.3%; with TK-10 renal it was 61%; in the assay with ACHN renal it was 96.2%. Further, the growth is 49.8% in the assay on A498 renal, 21% in the assay on CCRF-CEM leukemia and -5.43% (active) in the assay on MOLT-4 leukemia.
`COc1ccc(C(=O)/C=C/c2cc3ccccc3[nH]c2=O)cc1`: the growth in the assay on SK-MEL-2 melanoma was 55.1%; in the assay on EKVX NSCLC, 79%; in the assay on SN12C renal, 45%; with UO-31 renal, 24.9%; in the assay on TK-10 renal, 24.7%; in the assay with ACHN renal, 57.9%. Besides, the growth with A498 renal is 47.4%; in the assay with CCRF-CEM leukemia, 19.5%; with MOLT-4 leukemia, 32.5%.
Regarding `COc1ccc(C2Nc3ccccc3-n3cccc32)cc1` (stereo not given), the growth in the assay on SK-MEL-2 melanoma is 92.7%; in the assay with EKVX NSCLC, 68.8%; with SN12C renal, 97.4%; in the assay on UO-31 renal, 58.3%; in the assay on TK-10 renal, 100%; in the assay with ACHN renal it was 88%. Further, the figures for the growth in the assay with CAKI-1 renal, in the assay with A498 renal and in the assay with MOLT-4 leukemia were 89%, 93.2% and 120%, respectively.
In the case of `COc1ccc(-c2cc(-c3cccnc3)nc3sc4c(=O)n(-c5ccc(C)cc5)cnc4c23)cc1OC`, the growth in the assay with SK-MEL-2 melanoma is 108%; in the assay on EKVX NSCLC, 86.4%; in the assay on SN12C renal, 92.2%; with UO-31 renal it was 82%; in the assay with TK-10 renal it was 111%; in the assay with ACHN renal, 88.1%. Besides, the growth was 91% with A498 renal, 105% in the assay on CCRF-CEM leukemia and 97.4% with MOLT-4 leukemia.
As for `CCCCCCCCCC(=O)Oc1ccc(/C(=C(/C)Cc2cccc(OC)c2)c2ccc(OCCN(C)C)cc2)cc1`, the growth in the assay on SK-MEL-2 melanoma is 107%; in the assay with EKVX NSCLC, 94.7%; in the assay with SN12C renal, 99.2%; with UO-31 renal it was 92.5%; in the assay on TK-10 renal it was 109%; in the assay on ACHN renal, 110%. The growth with A498 renal is 95.8%; in the assay with CCRF-CEM leukemia, 103%; with MOLT-4 leukemia it was 115%.
Take `O=C1/C(=C/c2ccc(F)cc2)CN(C(=O)CCN2CCC(=NO)CC2)C/C1=C\c1ccc(F)cc1`: the growth was -14% (active) in the assay on SK-MEL-2 melanoma; -21.4% (active) with EKVX NSCLC; -35.4% (active) in the assay with SN12C renal; -100% (active) in the assay with UO-31 renal; -5.74% (active) with TK-10 renal; -66.3% (active) in the assay with ACHN renal. The growth with CAKI-1 renal is -46.4% (active); in the assay on A498 renal, 24.9%; with MOLT-4 leukemia it was 0.0352% (active).
For `CC(C)c1c(C(=O)Nc2ccccc2)c(-c2ccccc2)c(-c2ccc(F)cc2)n1CC[C@@H]1CC=CC(=O)O1`, the growth with SK-MEL-2 melanoma was -55.9% (active); in the assay on EKVX NSCLC it was 34.4%; in the assay on SN12C renal it was -15.5% (active); in the assay on UO-31 renal it was -75.9% (active); with TK-10 renal, 28.5%; in the assay with ACHN renal, -27.8% (active). The growth with CAKI-1 renal is 4.73% (active); in the assay on A498 renal, 73.7%; in the assay with MOLT-4 leukemia, -33.2% (active).
As for `Cc1ccc(SCN2CCN(c3cccc(Cl)c3)CC2)cc1`, the growth with SK-MEL-2 melanoma is 102%; in the assay on EKVX NSCLC, 90.2%; in the assay with SN12C renal, 75.6%; in the assay with UO-31 renal, 86.6%; with TK-10 renal, 97.7%; in the assay with ACHN renal, 104%. Moreover, the growth in the assay with CAKI-1 renal was 70.7%; with A498 renal it was 85.5%; with MOLT-4 leukemia, 83.4%.
As for `CCN(CC)CCC(=O)c1ccc(OC)c2ccccc12`, the growth is 91.7% with SK-MEL-2 melanoma; 94% in the assay with EKVX NSCLC; 106% with SN12C renal; 62.3% in the assay on UO-31 renal; 60.1% with TK-10 renal; 105% in the assay on ACHN renal. Further, the growth was 124% in the assay with A498 renal, 18.7% in the assay on CCRF-CEM leukemia and 29.1% with MOLT-4 leukemia.
Take `O=C(/C=C\c1ccc2ccccc2n1)c1cc(Cl)ccc1O`: the growth is -9.71% (active) in the assay on SK-MEL-2 melanoma; 85.9% in the assay on EKVX NSCLC; 110% with SN12C renal; 65.2% with UO-31 renal; 95.1% in the assay with TK-10 renal; 89.5% with ACHN renal. The growth in the assay with CAKI-1 renal is 44.9%; in the assay on A498 renal it was 113%; with MOLT-4 leukemia, 54.2%.
Regarding `CCOC(=O)C(CC)n1c(=O)c2cc(OC)c(OC)cc2c2cnc3[nH]ccc3c21` (stereo not given), the growth in the assay with SK-MEL-2 melanoma is 103%; in the assay on EKVX NSCLC it was 76.4%; with SN12C renal it was 64.9%; in the assay on UO-31 renal, 37%; in the assay on TK-10 renal it was 74.2%; with ACHN renal it was 61.8%. Also, the growth was -9.97% (active) in the assay with A498 renal, 81.1% in the assay on CCRF-CEM leukemia and 53.6% with MOLT-4 leukemia.
